# Pf Dd2 inh: blocks in vitro growth of P. falciparum Dd2. P. falciparum Dd2 growth, SYBR Green, 72 h. Potency, µM (highest dose often 28.9 µM), for the others: top-dose activity, negative = inhibition, actives largely listed as inhibitors. 4.3% of 120,000 active. AID 1347417; active = well fitted inhibition curve with a large enough effect;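 also: plate controls were DMSO vehicle for no effect and reference drug for full effect; nearly all actives have a fitted effect of over 65% in size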
#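 Readout: SYBR Green fluorescence, 485 nm excitation, 535 nm emission, after ~16 h lysis at 37C. Before that, Dd2-infected red cells (2.5% hematocrit) grew 72 h with compound, 29 uM top final concentration.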
# Active calls of the source: *; i = inactive; [ ] = remark or other dose. This excerpt belongs to a sample that is enriched for hits. Potency is read from the fitted curve at half-maximal effect.
SMILES,Pf Dd2 inh
CS(=O)(=O)N1CCCN(Cc2ccc(C#N)cc2)CCNC(=O)CC1c1ccccc1 (configuration not stated),-18%
COC(=O)c1ccc(NC(=O)Cn2c(=O)nc(-c3ccccc3)c3ccccc32)cc1,-26%
O=S(=O)(c1ccc(F)cc1)N1CCCC(Cc2noc(-c3ccncc3)n2)C1 (configuration not stated),i
Cc1ccc(C2=CC(c3ccc(Cl)cc3)n3nc(-c4ccc(C)cc4)nc3N2)cc1 (configuration not stated),1.3µM*
O=C(Nc1ccc(-c2nnc3n2CCCC3)cc1)c1cc(-c2ccccc2)n[nH]1,14µM*
COc1ccc(CN2C(=O)[C@@H]3C[C@@H](O)CN3C3(CN(Cc4ccncc4)C3)C2=O)cc1,6%[44.1 µM]
NC(=O)CN1C(=O)CO[C@H]2CN(C3CCC3)C[C@H]21,11%[44.1 µM]
Cc1ccc(NC(=O)N(Cc2ccc3c(c2)OCO3)C2CCN(Cc3ccccc3)CC2)cc1Cl,10µM*
O=S(=O)(NCc1ccc(F)cc1)c1ccc2[nH]c3c(c2c1)CCCCC3,2%
CCC1Oc2ccc(NC(=O)Cc3ccc(F)cc3)cc2CN(Cc2ccc(Cl)cc2)C1=O (configuration not stated),-9%
Cc1ccc2c(CNCc3cccc(Cl)c3)c(C(=O)O)n(Cc3ccc(F)cc3Cl)c2c1,34%
Cc1ccc(CN2C(=O)C3(c4ccccc42)N(c2ccc(C)c(Cl)c2)C(=O)CS3(=O)=O)cc1 (configuration not stated),-8%
Cc1cccc(C)c1Nc1sc(C(=O)c2ccccc2)c(N)c1S(=O)(=O)c1ccccc1,i
O=C(CSc1cn(CC(=O)N2CCCCC2)c2ccccc12)Nc1ccccc1,18%
CCn1c(=O)n(CC)c2cc(N3CCCCC3)c(NC(=O)Nc3cc(C)cc(C)c3)cc21,10µM*
CCOC(=O)CCc1c(C)nc2c(-c3ccccc3)c(C)[nH]n2c1=O,-23%
Cc1noc2c(N3CC(O)C3)cc(-c3cccc(C(F)(F)F)c3)nc12,i
COCCn1c(=O)c2c(n1Cc1ccccc1)CN(Cc1cccnc1OC)CC2,-16%[44.1 µM]
CCN(CC)C(=O)C[C@@H]1c2nc(NC(=O)CC(C)(C)C)sc2C[C@@H]2[C@](C)(CO)[C@H](O)CC[C@]21C,i
O=C(NCc1ccc2c(c1)CCN2C(=O)c1ccc(F)cc1)c1ccco1,2.8µM*
CN1C(=O)c2cccn2CC1CNC(=O)c1[nH]nc2c1COc1ccccc1-2 (configuration not stated),8.9µM*
CCc1noc(CN2CCC3(CCCN(C4CCOCC4)C3=O)C2)n1 (configuration not stated),-15%
COC(=O)C1=C(C)N=C2SC=C(CC(=O)NCC3CCCO3)N2C1c1ccccc1C (configuration not stated),-16%
Cc1nc([C@@H]2CN(C(=O)Cc3ccc(S(C)(=O)=O)cc3)C[C@H]2C(N)=O)n[nH]1,6%
Cc1cc(C)cc(NC(=O)Cn2nc3n(c2=O)CCCCC3)c1,2%
SMILES,Pf Dd2 inh
COCC(=O)NC[C@H]1Cn2c(-c3ccc(Cl)cc3)cnc2CO1,i
CC(C)c1nc2c(c(-c3ccc(Cl)cc3)n1)CCN([S+](=O)([O-])c1ccccc1)CC2,11µM*
COc1ccc(C(=O)N2CCN(c3cc(C(F)(F)F)ncn3)CC2)cc1,38%
COc1cccc(CN2CCCC(C(=O)NCc3ccccc3)CCNC(=O)CC2)c1 (configuration not stated),6.3µM*
Cc1cc2c(n1-c1ccc(C(=O)NCCc3ccccc3)cc1)CCC(C)C2 (configuration not stated),-21%
O=C(COc1ccccc1)N1CCC(Oc2ncccc2C(=O)N2CCCCC2)C1 (configuration not stated),i
C[C@H](O)c1onc(-c2ccccc2)c1C(=O)NC1CCOCC1,-4%[44.1 µM]
CC(=O)c1ccc(NC(=O)N2C[C@@H]3C[C@H](C2)c2ccc(NC(=O)C4CCCCC4)c(=O)n2C3)cc1,3%
O[C@@H]1C[C@@H](c2nc(-c3ccc(F)cc3)no2)N(Cc2ccc(F)cc2)C1,3%[44.1 µM]
COc1ccc(C(=O)Nc2ncc(-c3cccc(N(C)C)c3)c3c2OCC3)cc1,8%[44.1 µM]
O=C1NCc2ccccc2CC12CCCN(Cc1c(Cl)cncc1Cl)C2 (configuration not stated),-24%
COc1ccccc1C(=O)NC[C@H]1Cn2c(-c3ccc(Cl)cc3)cnc2CO1,11µM*
C=CCN(CCSc1ccccc1)C(=O)c1cnc(NCC)nc1,i
Cc1ccc(Cc2cnc(NC(=O)C3Cc4ccc(C)cc4C(=O)O3)s2)cc1 (configuration not stated),12%
COc1cccc(CNC(=O)C2CCN(C(=O)c3ncn4c3COC(c3ccc(F)cc3)C4)CC2)c1 (configuration not stated),i
CC(=O)C1=C(c2ccccc2)N(C(C)=O)n2c(nnc2C2CCCCC2)S1,1.1µM*
CCCNC(=O)N(C1CCOCC1)C1CCN(C(=O)Cc2c(F)cccc2Cl)CC1,-18%
CSc1ncc(C(=O)Nc2ccccc2C(=O)c2ccccc2)c(C(F)(F)F)n1,24%
COc1ccc(CCNc2nc3c(c(=O)n(C)c(=O)n3C)n2Cc2ccccc2Cl)cc1OC,i
CCOc1cc(C(=O)Nc2ccc(-c3cn4cccnc4n3)cc2)cc(OCC)c1OCC,-17%
COCC(=O)N1CCC(C2CCN(C(=O)c3ccncc3)CC2)C1 (configuration not stated),54%
COc1ccc(CNC(=O)Cc2ccc(NC(=O)N3CCCCc4ccccc43)cc2)cc1,13%
COc1ccc(CC(C)NS(=O)(=O)c2ccc3c(c2)CCN3S(C)(=O)=O)cc1OC (configuration not stated),-11%
O=C(COc1ccc(F)cc1)N1CCCN(C(=O)C2CC2)c2ccccc21,-21%
CCOc1ccc(NC(=O)c2ccc(-c3ccccc3)s2)cc1,18%
SMILES,Pf Dd2 inh
COc1cccc(N2C(=O)NC(=NC3CCCCC3)C23CCN(C(=O)OCc2ccccc2)C3)c1 (configuration not stated),i
CCCNC(=O)CN1CN(c2ccccc2)C2(CCN(C(=O)Nc3ccc(CC)cc3)CC2)C1=O,-17%
CN1CCC(C(=O)N2Cc3ccccc3CC3(CCCN(Cc4cccnc4)C3)C2)CC1 (configuration not stated),8.9µM*
COC1CN(C2CCN(C(=O)NC3CCCCC3)CC2)C12CCOCC2 (configuration not stated),i
O=C(c1cccc(Cl)c1)N1CCN(C2CCN(CCc3ccccc3)C2=O)CC1 (configuration not stated),i
COc1ccc(C(=O)Nc2ccc3oc(-c4ccc(F)cc4Cl)nc3c2)cc1,39%
O=C(c1ccccc1)N1CCCN(c2cc(-c3ccccc3)[nH]n2)CC1,0%
CCc1ccc(C(=O)N2CCC(c3nc(-c4ccc(S(=O)(=O)N5CCCC5)cc4)no3)CC2)cc1,-22%
COc1ccc(NC(=O)CSCc2cnn(-c3ccccc3)c2-n2cccc2)cc1,29%
CCO[C@H]1CN(C(=O)C(C)(C)n2cccc2)C[C@@H]1O,-20%
Cc1ccc2ncc(C(=O)NCc3ccccc3Cl)c(=O)n2c1,-9%
COCc1cc(C[C@@H]2CC[C@H](O)[C@@H](CNCc3cccc(OC)c3)O2)no1,-3%[44.1 µM]
